Measured values published in PubChem BioAssay (EPA / NIEHS).
Records with an inconclusive call do not appear. Calls of active or inactive are those of the source. Rule for the calls, unless noted: active = hit-call score of the fitted dose curve at least 0.9, where 1 is the maximum; inconclusive = response in the unintended direction; inactive = score below 0.9.

How the values were obtained:
[1] = TOX21_p53_BLA_p2_viability: Viability Assessment in the Tox21 HCT-116 p53 Agonism Beta-lactamase Assay, Phase 2 (AID 2283591);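 note: compound exposure lasted 16 h at 37 °C; actives lower the ATP signal meaning cytotoxicity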
Summary of the method: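 Cytotoxicity readout: CellTiter-Glo ATP luminescence, 30 min at room temperature, after the beta-lactamase read. Cells were HCT116 exposed 16 h at 37C to compounds pin-transferred at 217-fold dilution from DMSO stocks.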

[2] = biological target: Cellular tumor antigen p53 (Homo sapiens) (UniProt P04637); test: TOX21_p53_BLA_p2_ratio: Tox21 HCT-116 p53 Agonism Beta-lactamase Assay, Ratio, Phase 2 (AID 2283592)
Chain of Cellular tumor antigen p53 (Homo sapiens) (P04637 whole entry, looked up): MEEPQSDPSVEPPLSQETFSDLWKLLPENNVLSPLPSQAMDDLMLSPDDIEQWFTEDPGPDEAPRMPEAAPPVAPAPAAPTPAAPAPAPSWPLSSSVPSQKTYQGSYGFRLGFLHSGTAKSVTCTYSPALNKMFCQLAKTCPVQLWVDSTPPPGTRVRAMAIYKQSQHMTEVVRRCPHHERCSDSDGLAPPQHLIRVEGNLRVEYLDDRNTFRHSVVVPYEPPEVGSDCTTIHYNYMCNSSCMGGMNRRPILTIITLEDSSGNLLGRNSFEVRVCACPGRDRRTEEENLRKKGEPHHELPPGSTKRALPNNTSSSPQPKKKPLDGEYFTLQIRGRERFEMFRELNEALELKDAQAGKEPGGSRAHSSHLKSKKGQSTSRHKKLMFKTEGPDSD
Summary of the method: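 Read-out is the blue/green (460/530 nm, 405 nm excitation) ratio after 2 h CCF4-AM loading, fitted as gain versus DMSO. Compounds, pinned at 217-fold dilution from DMSO stocks, stayed 16 h on HCT-116 beta-lactamase reporter cells seeded 5 h earlier.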

[3] = biological target: Cellular tumor antigen p53 (Homo sapiens) (UniProt P04637); test: TOX21_p53_BLA_p3_ratio: Tox21 HCT-116 p53 Agonism Beta-lactamase Assay, Ratio, Phase 3 (AID 2283596)
Summary of the method: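 Cells were seeded at 4000/well, rested 5 h at 37C, then dosed with DMSO compound solutions (217-fold dilution) for 16 h. CCF4-AM substrate was loaded for 2 h at room temperature, and the 460/530 nm emission ratio was fitted for gain of signal versus DMSO.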

[4] = TOX21_p53_BLA_p4_viability: Viability Assessment in the Tox21 HCT-116 p53 Agonism Beta-lactamase Assay, Phase 4 (AID 2283597);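 note: hits lower the luminescence signal meaning cytotoxicity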
Summary of the method: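 Cytotoxicity as reduced cellular ATP (CellTiter-Glo luminescence, 30 min room temperature), measured in the same wells following the CCF4 FRET p53 reading. Human HCT-116 cells received compounds in DMSO (217-fold dilution) for 16 h.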

[5] = biological target: Cellular tumor antigen p53 (Homo sapiens) (UniProt P04637); test: TOX21_p53_BLA_p5_ratio: Tox21 HCT-116 p53 Agonism Beta-lactamase Assay, Ratio, Phase 5 (AID 2283599)
Summary of the method: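 Beta-lactamase reporter ratio (blue 460 nm over green 530 nm, 405 nm excitation) after 2 h CCF4-AM loading, in HCT-116 cells exposed 16 h at 37 C to compounds pinned at 217-fold dilution. Increases relative to DMSO baseline scored.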

[6] = TOX21_p53_BLA_p5_viability: Viability Assessment in the Tox21 HCT-116 p53 Agonism Beta-lactamase Assay, Phase 5 (AID 2283600)
Summary of the method: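 Viability came from CellTiter-Glo ATP luminescence, read after 30 min at room temperature. Before this, HCT-116 p53-bla cells (4000/well) had 16 hours of compound exposure at 37C, with DMSO stocks diluted 217-fold on transfer.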

[7] = biological target: Cellular tumor antigen p53 (Homo sapiens) (UniProt P04637); test: TOX21_p53_BLA_p4_ratio: Tox21 HCT-116 p53 Agonism Beta-lactamase Assay, Ratio, Phase 4 (AID 2283601)
Summary of the method: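 Signal is the blue/green (460nm/530nm) ratio of cleaved versus uncleaved CCF4-AM substrate, read after 2 h substrate loading. Cells were HCT116 carrying the p53-responsive beta-lactamase reporter, dosed 16 h at 37C, 5% CO2; CellTiter-Glo measured in parallel.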

[8] = system: Brachyury (BRA) Protein Expression, Deisenroth Lab, TBXT (gene 6862); test: CCTE_Deisenroth_DEVTOX-GLR_legacy_Bra: (Legacy) CCTE's DevTox GLR-Endo Assay Evaluation of Brachyury (BRA) Protein Expression, Deisenroth Lab (AID 2284329; active = hit-call score of the fitted dose curve at least 0.9, where 1 is the maximum; inactive = score below 0.9)
Summary of the method: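 Percent Bra-positive cells, scored by high-content imaging against a threshold of 5x BMAD over the undifferentiated control median, with the 0.2% DMSO median subtracted. RUES2-GLR cultures were dosed twice at 24 h intervals across a 48 h differentiation, at 1 nM–200 uM in ten steps, with n=4 replicates.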

[9] = CCTE_Deisenroth_DEVTOX-GLR_legacy_CellCount: (Legacy) Viability Assessment in CCTE's DevTox GLR-Endo Assay, Deisenroth Lab (AID 2284331; active = hit-call score of the fitted dose curve at least 0.9, where 1 is the maximum; inactive = score below 0.9); conditions: actives raise or lower the signal
Summary of the method: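 Seed RUES2-GLR 24 h; differentiate 48 h, dosing at 0 and 24 h; fix, stain nuclei; image 5 fields/well; count nuclei. Conc. 1 nM - 200 uM, single technical replicate, n=4 experiments; bidirectional fit vs 0.2% DMSO.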

[10] = system: SRY-box transcription factor 2 (SOX2) Protein Expression, Deisenroth Lab, SOX2 (gene 6657); test: CCTE_Deisenroth_DEVTOX-GLR_legacy_Sox2: (Legacy) CCTE's DevTox GLR-Endo Assay Evaluation of SRY-box transcription factor 2 (SOX2) Protein Expression, Deisenroth Lab (AID 2284346; active = hit-call score of the fitted dose curve at least 0.9, where 1 is the maximum; inactive = score below 0.9)
Summary of the method: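 Percent Sox2-positive cells was scored by high-content imaging of 5 fields per well. Positivity cutoff was 5x BMAD over the directed endoderm control, and the DMSO median was subtracted. Cells were RUES2-GLR, dosed twice at 24-h intervals over 48 h of differentiation (1 nM-200 uM).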

[11] = system: SRY-box transcription factor 17 (SOX17) Protein Expression, Deisenroth Lab, SOX17 (gene 64321); test: CCTE_Deisenroth_DEVTOX-GLR_Endo_SOX17: CCTE's DevTox GLR-Endo Assay Evaluation of SRY-box transcription factor 17 (SOX17) Protein Expression, Deisenroth Lab (AID 2284413; active = hit-call score of the fitted dose curve at least 0.9, where 1 is the maximum; inactive = score below 0.9)
Summary of the method: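 RUES2-GLR human pluripotent cells were seeded 24 h, then differentiated toward endoderm for 48 h with two chemical exposures 24 h apart (10-point series, 1 nM - 200 uM). Nuclei-stained fixed cells were imaged; endpoint is percent change in SOX17+ cells versus 0.2% DMSO.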

[12] = system: Brachyury (BRA) Protein Expression, TBXT (gene 6862); test: CCTE_Deisenroth_DEVTOX-GLR_Endo_BRA: CCTE's DevTox GLR-Endo Assay Evaluation of Brachyury (BRA) Protein Expression, Deisenroth Lab (AID 2284417; active = hit-call score of the fitted dose curve at least 0.9, where 1 is the maximum; inactive = score below 0.9)
Summary of the method: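 Percent BRA+ (mesoderm) RUES2-GLR cells after 48 h differentiation with two exposures, 1 nM - 200 uM; 0.2% DMSO control subtracted.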

[13] = system: SRY-box transcription factor 17 (SOX17) Protein Expression, Deisenroth Lab, SOX17 (gene 64321); test: CCTE_Deisenroth_DEVTOX-GLR_Pluri_SOX17: CCTE's DevTox GLR-Pluri Assay Evaluation of SRY-box transcription factor 17 (SOX17) Protein Expression, Deisenroth Lab (AID 2284427)
Summary of the method: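 The endpoint is SOX17+ cells as a fraction of cell count, corrected for the 0.2% DMSO control and obtained by high-content fluorescence imaging of fixed cells. Cells were RUES2-GLR under a 48-hour endoderm differentiation, dosed twice at 24-hour intervals over 1 nM–200 uM.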

[14] = system: SRY-box transcription factor 2 (SOX2) Protein Expression, Deisenroth Lab, SOX2 (gene 6657); test: CCTE_Deisenroth_DEVTOX-GLR_Pluri_SOX2: CCTE's DevTox GLR-Pluri Assay Evaluation of SRY-box transcription factor 2 (SOX2) Protein Expression, Deisenroth Lab (AID 2284428; active = hit-call score of the fitted dose curve at least 0.9, where 1 is the maximum; inactive = score below 0.9)
Summary of the method: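 Percent SOX2+ cells (SOX2+ count per total cells, fluorescent imaging) in RUES2-GLR human pluripotent line, expressed relative to 0.2% DMSO. Compounds dosed twice at 24 h intervals during 48 h, 1 nM - 200 uM, 10 concentrations.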

[15] = CCTE_Deisenroth_DEVTOX-GLR_Pluri_CellCount: Viability Assessment in CCTE's DevTox GLR-Pluri Assay Evaluation of Total Cell Counts, Deisenroth Lab (AID 2284430; active = hit-call score of the fitted dose curve at least 0.9, where 1 is the maximum; inactive = score below 0.9)
Summary of the method: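 Cytotoxicity readout: fluorescent nuclei counts by high-content imaging, expressed as percent change relative to 0.2% DMSO. Human RUES2-GLR pluripotent line differentiated 48 h, dosed twice at 24-h intervals across 1 nM - 200 uM (10 points).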

Measured: AC50

CCC=CC#N
inactive: [1] | [2] | [3] | [4] | [5] | [6] | [7]

Nc1ccc(S(=O)(=O)NCc2ccccc2)cc1
inactive: [1] | [2] | [3] | [4] | [6]

CNCC[C@@H](Oc1ccccc1C)c1ccccc1
inactive: [1] | [2] | [3] | [4] | [5] | [7]

c1ccc(CN(CC2=NCCN2)c2ccccc2)cc1
inactive: [1] | [2] | [3] | [4] | [5] | [6] | [7]

CC(Cl)C(Cl)Cl (centres undefined)
inactive: [1] | [2] | [3] | [4] | [5] | [6] | [7]

O=C1O[C@H](CO)[C@@H](O)[C@H](O)[C@H]1O
inactive: [1] | [2] | [3] | [4] | [5] | [6] | [7]

CCCCCCCCCCCC[N+](C)(C)CC(=O)O
inactive: [1] | [2] | [3] | [4] | [5] | [7]

CCN[C@H]1CN(CCCOC)S(=O)(=O)c2sc(S(N)(=O)=O)cc21
inactive: [1] | [2] | [3] | [4] | [5] | [7]

CO
inactive: [1] | [2] | [3] | [4] | [5] | [7]

O=c1[nH]c(=O)n([C@H]2C[C@H](O)[C@@H](CO)O2)cc1Br
active: [8] 11.7 µM | [9] 10.2 µM | [10] 14.4 µM | [11] 0.657 µM | [12] 32.8 µM | [14] 3.42 µM | [15] 23.7 µM
inactive: [1] | [2] | [3] | [4] | [5] | [6] | [13]

CCC(=O)c1c(O)cc(O)cc1O
inactive: [1] | [2] | [3] | [4] | [5] | [7]

CCOc1cc(OCC)c(C(C)=O)cc1OCC
inactive: [1] | [2] | [3] | [4] | [6]

NCCNCCNCCN
inactive: [1] | [2] | [3] | [4] | [5] | [6] | [7]
